In PubChem BioAssay (NCI):
Compounds without any hit were thinned out: in the full panel of roughly 79,000, 15% have a hit. Unmarked numbers belong to inactive results. Activity calls are given as the source filed them. No stated cut-off is given here; in the data, active means growth inhibition above about 70%; inactive means the rest.

What was measured:
[1] = NCI Yeast Anticancer Drug Screen. Data for the rad50 strain (AID 155);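 further: 0% = growth of vehicle-only cultures of the same strain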; conditions: S. cerevisiae rad50 strain growth inhibition; at 50.0 µM; active compounds read high
How it was run: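 Genetically altered yeast (DNA repair pathway); compound treatment; growth inhibition vs vehicle ctrl.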

[2] = NCI Yeast Anticancer Drug Screen. Data for the mec2-1 strain (AID 157); conditions: S. cerevisiae mec2-1 strain, at 50.0 µM, active compounds read high
How it was run: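 Each compound was tested on mec2-1 yeast, a strain altered in DNA damage repair or cell cycle control. Growth inhibition is reported relative to vehicle.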

[3] = NCI Yeast Anticancer Drug Screen. Data for the sgs1 mgt1 strain (AID 161);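 further: 0% = growth of cultures given vehicle only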; conditions: S. cerevisiae sgs1 mgt1 strain, at 50.0 µM, active compounds read high
How it was run: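 Read-out: growth inhibition vs vehicle controls. Cells: mutant yeast strain deficient in DNA damage repair.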

[4] = NCI Yeast Anticancer Drug Screen. Data for the cln2 rad14 strain (AID 165);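 further: 0% = growth equal to vehicle treated cultures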; conditions: S. cerevisiae cln2 rad14 strain, at 50.0 µM, active compounds read high
How it was run: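 Test compounds were added to cln2 rad14 yeast cultures; inhibition of growth was then determined by comparison with vehicle treatment.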

[5] = NCI Yeast Anticancer Drug Screen. Data for the bub3 strain (AID 167); conditions: S. cerevisiae bub3 mutant strain, at 50.0 µM, active compounds read high
How it was run: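 Yeast carrying a defined mutation is treated with each compound, and growth is compared with that of vehicle-exposed cells to give inhibition.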

[6] = NCI Yeast Anticancer Drug Screen. Data for the mlh1 rad18 strain (AID 175); conditions: S. cerevisiae mlh1 rad18 strain growth inhibition; at 50.0 µM; active compounds read high
How it was run: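 Inhibition values reflect reduced growth of mutant yeast versus vehicle-treated controls following compound exposure; the mutations affect DNA damage repair.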

Structure (SMILES)	growth inhibition [1]	growth inhibition [2]	growth inhibition [3]	growth inhibition [4]	growth inhibition [5]	growth inhibition [6] [%]
OC1CCC(c2ccccc2)CC1 (stereo unspecified)	29.1%	11.8%	19.9%	15.7%	4.75%	7.35
c1ccc(CC2COC(c3cccs3)=N2)cc1 (stereo unspecified)	26.9%	-13.2%	21.6%	18.1%	31.2%	9
Cc1ccc(C)c(NC(=O)/C=N/O)c1	1%	-5.95%	18.5%	12.4%	2.3%	1
COc1ccc(N2C(=O)[C@@H]3[C@H](C2=O)c2[nH]c4ccccc4c2C2CCC(C(C)(C)C)C[C@@H]23)cc1 (stereo partly specified)	29.6%	4.1%	12.3%	31.4%	6.2%	7.85
CN1N=CSC12C(=O)N(c1ccc(Cl)cc1)C(=O)N2c1ccc(Cl)cc1 (stereo unspecified)	18.1%	3.6%	11.2%	30.4%	51%	11.9
c1ccc(CSc2ncnc3oc(-c4ccccc4)nc23)cc1	22.5%	17.2%	13.6%	11.2%	24%	16.4
CC1(C)C2CC3C(=CCCC3C(=O)O)C1C2 (stereo unspecified)	11.4%	15.3%	-8.55%	9.8%	11.1%	12.8
NC(N)=NCCCS	11.9%	11.3%	14.3%	-7.8%	4.15%	7.05
COc1cc(C(C#N)NNC(=O)c2ccccc2O)ccc1O (stereo unspecified)	34.4%	42.8%	44.7%	17.6%	66.2%	38
CCC(Br)C(=O)Nc1ccccc1C (stereo unspecified)	27%	3.25%	6.75%	-14.2%	20.6%	0.4
NC(=O)NCCCC1NC(=S)N(c2ccccc2)C1=O (stereo unspecified)	-3.35%	-4.35%	-3.2%	-2.95%	23.9%	34
CC1=NN(C(=O)Cc2ccccc2)C(=O)/C1=C\c1ccco1	-37.9%	-37.4%	-47.9%	-13.8%	-25.9%	-55.9
Cc1cc(=O)[nH]c2ccc(-c3ccc4[nH]c(=O)cc(C)c4c3)cc12	21.4%	-17.2%	31.3%	5.15%	23.1%	18
O=C(c1ccccc1)C1N=NN(Cc2ccccc2[N+](=O)[O-])C1C(=O)c1ccccc1 (stereo unspecified)	-6.75%	-30.9%	-25.1%	-57.5%	-1.45%	-0.65
C=C(C)c1nc(N)nc(-c2cccc(-c3nc(N)nc(C(=C)C)n3)c2)n1	-8.2%	-8.35%	0.2%	-67.6%	-11%	-0.8
COc1ccc(NNc2ccc(OC)cc2)cc1	0.95%	7.65%	-4.7%	17.9%	-5.1%	-9.5
CCCCCCCCCCCCCCCC(=O)OCC1OC(n2cc(F)c(=O)[nH]c2=O)C(NC(=O)N(CCCl)N=O)C(O)C1O (stereo unspecified)	-16.1%	-31.8%	-16.6%	-2.1%	-24.4%	-23.1
Cc1cc2c(=O)c(C)c[nH]c2cc1Cl	-21.6%	5.2%	-2.6%	-46.1%	-10.6%	-7.55
O=C1NC(=O)[C@H]2C[C@H]3C(=O)NC(=O)[C@H]3[C@@H]12	-0.7%	2.75%	-6.9%	-11.3%	3.8%	7.15
N#C/C=C(\N)C(C#N)C#N	-4.85%	-25.9%	-3.15%	6.75%	-3.6%	4.8
C/C=C/c1ccc2oc(-c3ccc(OC4OC(C)C(O)C(O)C4O)cc3)c(C)c2c1 (stereo unspecified)	98.9% (active)	99% (active)	99.2% (active)	98.7% (active)	98.5% (active)	51.9

Structure (SMILES)	growth inhibition [1]	growth inhibition [2]	growth inhibition [3]	growth inhibition [4]	growth inhibition [5]	growth inhibition [6] [%]
OCCNc1ncnc2nc[nH]c12	-17.9%	-3.5%	-12.5%	65.5%	-46.5%	2.5
COc1c2occc2c(OC)c2c(=O)c(S(=O)(=O)NC(=O)Nc3ccc(Cl)cc3)coc12	5.7%	-11.8%	3.65%	-55.8%	-20.3%	2.4
O=C1c2cccc3cccc(c23)C1(O)S(=O)(=O)O (stereo unspecified)	4.6%	-2.1%	0.85%	-13.8%	21.5%	6.95
COc1cc([N+](=O)[O-])ccc1NC(=O)Nc1nccs1	5.75%	29.9%	11.9%	-9.25%	22.4%	-37.3
COc1ccc(CCCNC(=O)Cc2ccccc2CO)cc1OC	21.6%	-46.6%	-3.4%	-0.8%	-10.2%	-48.2
COc1ccc(CCNC(=S)NC(=O)c2ccc(Cl)c(Cl)c2)cc1OC	47.6%	47%	68.3%	49.5%	44.4%	56
O=C(NC(c1ccccc1)C(O)c1ccccc1)C(Cl)Cl (stereo unspecified)	-5.45%	-14.8%	-1.95%	-4.65%	-0.75%	2.65
COc1cccc(C2c3cc4c(cc3OC(N3CCCCC3)C2C)OCO4)c1OC (stereo unspecified)	33.1%	30.8%	46.4%	19.8%	63%	61.8
COC(=O)c1ccc(C(=O)OC)c2nn3c(N)nnc3nc12	8.85%	15%	7.55%	-12.4%	9.15%	2.9
CCCCCCCCCCCCCCCCNc1nc(=S)cc(C)[nH]1	-10.2%	-27.6%	-5.05%	-14.6%	-25%	-10.9
O=C(c1ccccc1)c1cccc2c1ccc1ccccc12	13.4%	38.9%	38.3%	17%	23.4%	32.5
COc1ccc(CCNC(=O)CC2CCN(C)CC2)cc1OC	-1.05%	-6.7%	10.2%	-7.4%	15.2%	-3.75
COC(=O)c1ccccc1OC(=S)N(C)C	-8.75%	-11.4%	-8.45%	-29.1%	0.75%	-17.4
CCCCC(CC)CN(CC)CC (stereo unspecified)	-11.1%	-4.25%	-26.5%	-10.4%	2.8%	4.85
CCCCCCCCOC(=O)C1(O)CCCCC1	14.6%	28.4%	16.1%	4.2%	17.6%	36.1
NC(=O)c1ccncc1	-5%	-7.3%	-13.1%	5.35%	-1.05%	-6
Cc1cc(Cc2cc(C)c(O)c(CN(C)C)c2)cc(CN(C)C)c1O	-1.8%	-7.7%	1.35%	-19.5%	-6.1%	-7.05
O=C(O)c1cc(=O)c2cc3c(cc2o1)OCc1ccccc1-3	13.8%	-6.15%	2.1%	19.4%	-6.5%	3.55
COc1ccc(C(=O)CC(=O)CCC(=O)Nc2cc(C)ccc2C)cc1	-6.55%	5.2%	18.2%	-7.75%	5.25%	25.1
Clc1ccc2nc[nH]c2c1	10.1%	10.1%	4.5%	0.7%	5.9%	18.2
